From PubChem BioAssay
This is a sample that favours compounds with a hit; in the whole collection about 3.3% have one here.
15-hLO inh = 15-hLO (ALOX15) enzyme inhibition | Potency, µM (titrated, usually from 57.1 µM), without a hit: top-dose activity change, negative = inhibition, hits mostly inhibitors | P16050 | hit rate 1.4% among 74,000 | purified 15hLO-1, xylenol orange hydroperoxide absorbance; further: potency means the concentration at half of the fitted maximal effect; on the % scale 0 is the no-effect control and ±100 the full control effect; nearly all actives have a fitted effect of over 55% in size
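Purified human 15hLO-1 (40 nM) in 25 mM Hepes pH 7.5, 0.01% Triton X-100, preincubated 15 min RT with compound, then 50 uM arachidonic acid for 6 min. Hydroperoxide read by ferrous/xylenol orange, 30 min; 573/405 nm absorbance ratio gave progress.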
Hsp90 Hop PPI = changes Hsp90-Hop TPR2A binding signal, up or down. AlphaScreen TPR2A-His6 binding biotin-Hsp90 C-terminal peptide. Potency, µM (highest dose often 57 µM), without a hit: at the highest dose activity change, negative = inhibition. hit rate 0.44% among 71,000. AID 595; active means well fitted curve in either direction with a large enough effect; inconclusive means small, poorly fitted or top-dose-only effect, or another doubt; further: potency means the concentration at half of the fitted maximal effect; on the % scale 0 is the no-effect control and ±100 the full control effect
Tau fil binding = binders of human tau filaments; P10636; recombinant tau filaments, thioflavin S fluorescence, 15 h; filaments grown with octadecylsulfate alongside compound; Potency, µM (doses to about 57.1 µM), for inactives: top-dose activity change, negative = inhibition; hit rate 2% among 71,000; AID 596;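 further: potency means the concentration at half of the fitted maximal effect; on the % scale 0 is the no-effect control and ±100 the full control effect; actives lower thioflavin S fluorescence by blocking filaments or displacing dye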
Target sequence (P10636 whole entry, looked up): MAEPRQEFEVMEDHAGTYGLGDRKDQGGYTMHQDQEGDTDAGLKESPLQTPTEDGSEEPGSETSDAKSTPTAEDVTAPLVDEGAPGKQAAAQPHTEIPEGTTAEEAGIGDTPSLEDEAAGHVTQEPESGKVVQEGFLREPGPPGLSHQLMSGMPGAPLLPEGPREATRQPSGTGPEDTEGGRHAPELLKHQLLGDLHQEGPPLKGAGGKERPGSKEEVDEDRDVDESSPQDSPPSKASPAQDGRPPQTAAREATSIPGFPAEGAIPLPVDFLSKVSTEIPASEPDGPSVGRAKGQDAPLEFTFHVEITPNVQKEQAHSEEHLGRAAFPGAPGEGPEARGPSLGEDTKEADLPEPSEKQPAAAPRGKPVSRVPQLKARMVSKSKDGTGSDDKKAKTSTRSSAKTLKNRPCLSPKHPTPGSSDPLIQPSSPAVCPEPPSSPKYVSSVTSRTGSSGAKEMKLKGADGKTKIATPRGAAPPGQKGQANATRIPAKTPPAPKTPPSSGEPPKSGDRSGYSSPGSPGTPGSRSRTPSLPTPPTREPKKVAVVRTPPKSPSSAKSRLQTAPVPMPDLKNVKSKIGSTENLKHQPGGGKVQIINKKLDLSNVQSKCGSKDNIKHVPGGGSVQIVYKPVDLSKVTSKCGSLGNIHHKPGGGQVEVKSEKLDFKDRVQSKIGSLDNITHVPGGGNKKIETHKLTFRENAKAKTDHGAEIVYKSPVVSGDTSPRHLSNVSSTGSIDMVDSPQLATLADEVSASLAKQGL
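Assay mix: 1 uM His-tagged tau, 30 uM sodium octadecylsulfate, thioflavine S dye in HEPES/NaCl/DTT buffer. Compound is added prior to the inducer. Fluorescence after 15 h at 37 C.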
DNA Pol III inh = inhibitors of bacterial DNA polymerase III holoenzyme; reconstituted DNA polymerase III holoenzyme replication, biochemical; Potency, µM (highest dose often 57.1 µM), for inactives: at the top dose activity change, negative = inhibition; hit rate 0.25% among 71,000; further: potency means the concentration at half of the fitted maximal effect; on the % scale 0 is the no-effect control and ±100 the full control effect
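Reconstituted *E. coli* holoenzyme (0.35 nM Pol III, 1 nM beta, 154 nM SSB, 2 nM primase) was preincubated with compound for 15 min at RT. Synthesis on 1.4 nM ssM13Gori ran 35 min, then was stopped with PicoGreen/EDTA and read as dsDNA fluorescence.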
YjeE inh = displaces an ADP probe from E. coli YjeE (TsaE) | Potency, µM | hit rate 0.05% among 71,000 | P0AF67 | purified YjeE enzyme, qHTS inhibition assay
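Purified YjeE (10 uM) with BODIPY Texas Red-labeled ADP probe (2 uM); compounds pin-transferred, 15 min at room temperature. Binding inhibition read as decreased fluorescence polarization; ADP titration as control.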
* hit, by the source's call; i = inactive; ? = inconclusive; nt = not tested or not shown; [ ] = remark or other dose. Unless noted, the call rests on the fitted dose curve; in most records, active means well fitted curve in the direction sought with a large enough effect; inconclusive means small, poorly fitted or top-dose-only effect, or another doubt; inactive means no such curve, though single readings can be large; an effect the other way counts as inactive or inconclusive.

SMILES	15-hLO inh	Hsp90 Hop PPI	Tau fil binding	DNA Pol III inh	YjeE inh
Nc1cccc(S(=O)(=O)O)c1	-5%	-3%	16%	2%	i
CCC(C)[C@@H](C(=O)Nc1ccc2c(c1)OCO2)N1Cc2ccccc2C1=O (stereo partly drawn)	-15%	-4%[2.3 µM]	25µM*	0%	i
Nc1nc2c(c(=O)[nH]1)N=C(CNc1ccc(C(=O)NC(CCC(=O)O)C(=O)O)cc1)CN2 (stereo not drawn)	-20%[25.6 µM]	nt	nt	nt	nt
O=C(CCCSc1nc(-c2ccco2)cc(C(F)(F)F)n1)Nc1ccc2c(c1)OCO2	-14%	-9%	25µM*	-6%	i
CC1(C)[C@@H]2CC[C@@](C)(C2)[C@H]1OC(=O)c1ccccc1C(=O)O	10%[11.4 µM]	-1%[11 µM]	2%[11.4 µM]	-11%[11.4 µM]	i
Cc1ccc(Cl)cc1	-5%	-2%	4%	-6%	i
CCCOCC(C)OCC(C)O (stereo not drawn)	6%	-3%	12%	-1%	i
Cn1c(-c2cccc(Br)c2)cnc1NCc1cccnc1	16%	-11%	13%	-6%	i
COc1c(O)cccc1O	2%	nt	nt	nt	nt
COc1ccc2nc3cc(Cl)ccc3c(Nc3ccc(O)c(CN4CCN(C)CC4)c3)c2c1	9%[11.4 µM]	-1%[11 µM]	0.25µM*	5µM*	i
CNC(=O)Oc1ccc2c(c1)[C@@]1(C)CCN(C)C1N2C (stereo partly drawn)	-11%	nt	nt	nt	nt
CCOc1ccccc1O[C@@H](c1ccccc1)[C@@H]1CNCCO1	-5%[25.6 µM]	?	32µM*	1%	i
COc1cc2cc(CN(Cc3nnnn3Cc3ccco3)C3CCCCC3)c(=O)[nH]c2cc1OC	13µM*	?	329%	-15%	i
CC12C=C(/C=C/c3ccc(F)cc3)C(C)(C1)C(c1ccc(F)cc1)CC2=O (stereo not drawn)	-2%[11.4 µM]	nt	nt	nt	nt
Cc1c(C)n(CC(O)CN2CCCCCC2)c2ccccc12 (stereo not drawn)	?	-5%	13µM*	10%	i
O=C(NCc1ccccn1)c1ccc(CS(=O)(=O)Cc2ccc(Cl)cc2)o1	8%	-14%	2%	-1%	i
O=C(c1cccc(F)c1)N1CCC2(CC1)CN(c1cccc(-c3ccccc3)c1)C2	-9%	?	-12%	1%	i
O=C(NCc1ccc2c(c1)OCO2)c1cnc2ccccn2c1=O	-1%	nt	nt	nt	nt
COc1ccc(OC2C=CC(C#Cc3ccc(C(C)(C)C)cc3)OC2CO)cc1 (stereo not drawn)	-5%[11.4 µM]	nt	nt	nt	nt
NS(=O)(=O)c1ccc(Nc2nc(-c3ccc(O)cc3)cs2)cc1	25µM*	-10%	17%	8%	i
O=c1c(-c2cc(O)c(O)c(O)c2)coc2cc(O)c(O)c(O)c12	10µM*	nt	nt	nt	nt
N=c1c(C(=O)NCc2ccc(F)cc2)cc2c(=O)n3ccccc3nc2n1CCCN1CCOCC1	3%	0%	0.79µM*	-4%	i
N#CC1=C(N)C(C#N)(C#N)[C@H](c2ccncc2)[C@H]2CC3(CC=C12)OCCO3	3%	-3%	10%	1%	i
OC[C@@H]1O[C@@H](n2cnc3c(NC4CCCC4)ncnc32)[C@@H](O)[C@H]1O	-5%	-10%	-10%	-9%	i
c1ccc2c(c1)CCC[C@H]2C1=NCCN1	-6%	-2%	1%	-2%	i
SMILES	15-hLO inh	Hsp90 Hop PPI	Tau fil binding	DNA Pol III inh	YjeE inh
C/C(CCC(=O)OC[C@@H]1O[C@H](C#Cc2ccccc2)C=C[C@@H]1Oc1ccc(C)cc1)=N/OC[C@@H](O)[C@H]1O[C@H]2OC(C)(C)O[C@H]2[C@@H]1O	9%[11.4 µM]	nt	nt	nt	nt
COc1ccc(C2=NO[C@@H]3C(=O)N(c4c(C)cccc4C)C(=O)[C@H]23)cc1OC	3%	-7%	-12%	-3%	i
CN(C)c1ccc(-c2ccc3ncnc(NC4CC4)c3c2)cc1	13%	-3%	?	-7%	i
COc1cccc(Cn2c(=O)c(-c3ccc(Cl)cc3)nc3cnc(N4CCNCC4)nc32)c1	4%	20%	4µM*	-9%	i
CC(=O)C1=C(C)N=c2s/c(=C/c3ccc4c(c3)OCO4)c(=O)n2C1c1ccc(N(C)C)cc1 (stereo not drawn)	-8%	-26%	4µM*	4%	i
Cc1nn(-c2ccccc2)c2c1C(c1ccncc1)C(C#N)=C(N)O2 (stereo not drawn)	-10%	nt	nt	nt	nt
CCN(CC)c1ccc(NC(=O)c2cncc(Br)c2)cc1	-8%	-29%	20µM*	-2%	i
Cn1c(=O)c2c(nc(CN3CCN(c4ccccc4)CC3)n2Cc2ccccc2F)n(C)c1=O	-5%	-9%	-11%	-6%	i
COc1ccccc1-c1nccc(Nc2ccc(F)cc2)n1	-17%	3%	16µM*	-8%	i
Cc1cc(/C=C\c2ccc3cc(N(C)C)ccc3[n+]2C)c(C)n1-c1ccccc1	nt	?	3.2µM*	-7%[25.6 µM]	i
CC(=O)N1CCC2(CC1)CCN(c1ccc(-c3ccccc3)cc1)CC2	-23%	?	13µM*	14%	i
COc1cc(-c2ccc(N=C=O)c(OC)c2)ccc1N=C=O	2%	-16%	16µM*	-5%	i
CCOc1nc(C#N)nc(N2CCCCC2)n1	-9%	-8%	13µM*	1%	i
O=C(/C=C/c1ccc(O)c(O)c1)OCCc1ccccc1	0.5µM*	nt	nt	nt	nt
COC(=O)c1ccc2c(c1)NC(=O)C1CCCN21 (stereo not drawn)	7.9µM*	-8%[2.3 µM]	-21%	-16%	i
O=C1C2=C(Nc3cc([N+](=O)[O-])ccc3N2)O[C@@H]1c1ccc([C@H]2OC3=C(Nc4ccc([N+](=O)[O-])cc4N3)C2=O)cc1	?	-11%[11 µM]	?	-5%[11.4 µM]	i
Nc1ccc2cc3ccccc3cc2c1	?	-22%	?	6%	i
Nc1ccc(-c2n[nH]c(=O)c3ccccc23)cc1N	?	-14%	16µM*	-6%	i
Cc1c2ccccc2c(CSC(=N)N)c2ccccc12	0%[11.4 µM]	14%[11 µM]	-8%[11.4 µM]	-15%[11.4 µM]	i
Cc1cc(N)ccc1-n1c(C)ccc1C	?	-3%	25µM*	-5%	i
NC(N)=N/N=C(/c1ccccc1)c1ccc(O)cc1O	12%[11.4 µM]	-2%[11 µM]	-2%[11.4 µM]	-5%[11.4 µM]	i
Cc1cc(C)c(NC(=O)c2cc3c(nc4sccn43)s2)c(C)c1	-7%	-10%	-19%	-2%	i
CC(C)Oc1ccc(C(=O)Nc2ccc(N3CCCC3)cc2)cc1	1.3µM*	?	2µM*	1%[11.4 µM]	i
COc1ccccc1CN(Cc1cc2cc(C)ccc2[nH]c1=O)Cc1nnnn1Cc1ccco1	7.9µM*	-28%	54%	-8%	i
CCNS(=O)(=O)c1ccc(C)cc1	-2%	-7%	2%	-2%	i
